# PubChem BioAssay (NCI)
# The panel holds about 83,000 compounds, 20% with a hit somewhere; the sample as a whole holds those more often.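 Plates (96-well) were seeded with cells, treated with compound at one concentration, and incubated for 48 hours before percent growth was determined.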 The source made the active and inactive calls. How the source made its calls: active means growth percent below 10; inactive means the rest.
# Test system: HL-60(TB) leukemia
# Experiment: NCI-60 one-dose screen, 48 h (100 = growth as untreated, 0 = no growth, -100 = all killed)
# Conditions: 10 µM unless noted
row,SMILES,growth
1,CN(C)C(=O)c1cc2cnc(Nc3ccc(-c4csc5c(=S)cc(N6CCOCC6)oc45)cc3)nc2n1C1CCCC1,-30.6% (active)
2,COc1ccc(C(=O)c2nccc3cc(OC)c(OC)cc23)cc1OC,102% (inactive)
3,O=C(COc1ccc(-c2nc3cc(Cl)c(Cl)cc3[nH]2)cc1)N=Nc1c(O)[nH]c2ccc(Cl)cc12,55.5% (inactive)
4,COc1c(-c2cc(-c3ccc(C)o3)[nH]c(=O)n2)c(O)cc2occc12,38.2% (inactive)
5,c1ccc2nc(N3CCOCC3)c(N3CCCCC3)nc2c1,98.9% (inactive)
6,CC(C)NC(=O)OCc1c(COC(=O)NC(C)C)c(-c2ccc(Cl)cc2)n2c1CCC2,43.9% (inactive)
7,C=CCn1c(C)nc2ccc(Nc3nc(Nc4ccc(F)cc4)nc4ccccc34)cc21,51.6% (inactive)
8,Cc1c(CC(=O)Nc2ccccc2)nnn1-c1ccccc1,99.3% (inactive)
9,CC(=O)OCCC(C)CCC=C(C)C (stereo not given),108% (inactive)
10,O=C(N/N=C/c1ccccc1SSc1ccccc1/C=N/NC(=O)c1ccccc1)c1ccccc1,3.4% (active)
11,O=C(O)c1ccc(CO)o1,85.6% (inactive)
12,COc1cc(/C=N/Nc2nc(-c3ccc(F)cc3)c(C#N)c(N3CCOCC3)n2)ccc1O,72.5% (inactive)
13,COc1cccc(-c2nn(-c3ccccc3)cc2-c2ccnc(NCCNS(=O)(=O)c3ccccc3)c2)c1,8.92% (active)
14,COc1ccc2c(c1)C(C)Cc1c(Cl)ncnc1N2C (stereo not given),-0.632% (active)
15,COc1cc(-c2csc(NC(=O)Nc3ccc(C(F)(F)F)cc3)n2)cc(OC)c1OC,-13.8% (active)
16,O=C(CC12CC3CC(CC(C3)C1)C2)NCCOCCOCCOCCNC(=O)c1cc2c(o1)C(=O)c1ccccc1C2=O,-7.22% (active)
17,CN1CCN(c2ccc(Nc3c4ccccc4nc4ccccc34)cc2)CC1,119% (inactive)
18,COc1ccc2c(c1)c(-c1nc(-c3c[nH]c4ncccc34)cs1)cn2CCO,58% (inactive)
19,O=c1c2cc(F)ccc2sc2c(NCCO)nc3ccccc3c12,91.9% (inactive)
20,Cc1nnc(N/N=C/c2ccc([N+](=O)[O-])o2)[nH]c1=O,-34.8% (active)

row,SMILES,growth
1,Cc1ccc(C(=O)Cc2ccccc2)c(O)c1,70.9% (inactive)
2,CC(=O)c1ccc(NCn2nc(-c3ccc(Cl)cc3)oc2=S)cc1,88.9% (inactive)
3,N#Cc1c(-c2ccccc2)cc(-c2ccccc2)n(CCCC(=O)O)c1=O,103% (inactive)
4,COc1ccc(C(=O)/C=C/c2cccc([N+](=O)[O-])c2)c(OC)c1,-10.4% (active)
5,CCOC(=O)C1OC1(c1ccccc1)c1ccccc1 (stereo not given),89.4% (inactive)
6,O=C(Nc1cccc(Cn2c(=O)[nH]c3ccc(Oc4ncccn4)cc3c2=O)c1)c1cccc(Cl)c1,54.1% (inactive)
7,CCCN1CCN(c2ccc3nc(-c4ccc5nc(-c6cc(OC)ccc6OC)[nH]c5c4)[nH]c3c2)CC1,106% (inactive)
8,CN(C)/C=C1\SC(=Nc2ccc(Cl)cc2)NC1=O,99.5% (inactive)
9,O=C(N/N=C/c1ccc([N+](=O)[O-])cc1)c1ccccc1Nc1ccnc(C(F)(F)F)c1,78.4% (inactive)
10,CN(C)c1ccc(C2CC(c3ccccc3)=NN2/C=C2\SC(=O)NC2=O)cc1 (stereo not given),84.7% (inactive)
11,O=Cc1[nH]c(Sc2ccccc2)c2ccccc12,12.1% (inactive)
12,COc1ccc(C(=O)c2cc3c(N)c(C(=O)Nc4cccc(Cl)c4)sc3nc2C)cc1,-45.3% (active)
13,CCC(O)(C(c1ccccc1)c1ccccn1)C(c1ccccc1)c1ccccn1 (stereo not given),79% (inactive)
14,O=C(O)c1cn(C2CC2)c2cc(N3CCN(C(=O)/C=C/c4ccc(Cl)cc4)CC3)c(F)cc2c1=O,60.4% (inactive)
15,CCOC(=O)C1=C(C)N=c2s/c(=C\c3ccccc3O)c(=O)n2C1c1ccc(OC)c2ccccc12 (stereo not given),-48.6% (active)
16,Nc1ncc(-c2ccc3ncnc(Nc4cccc(Cl)c4)c3c2)cn1,58.1% (inactive)
17,O=C(CN1N=C(c2ccc(F)cc2)CCC1=O)Nc1nc2ccccc2s1,8.9% (active)
18,CC(C)C(=O)Nc1ccc(-c2nc(-c3cccc(OCCN4CCOCC4)c3)c(-c3ccnc(Br)c3)[nH]2)cc1,-28.5% (active)
19,CCCCc1ccc(NS(=O)(=O)c2cc3c4c(c2)CCN4C(=O)CC3)cc1,-23.6% (active)
20,COc1cc2c(c(OC)c1OC)C(=O)N[C@@H]1[C@@H](O)[C@@H](O)[C@H](O)C[C@@H]21,99.3% (inactive)
